The whole screen tested about 290,000 compounds, of which about 1,800 (0.62%) were called active. The entries come from a sample that favours actives as a whole. Values without a mark were called inactive. No stated cut-off is given here; in the data, active means inhibition above about 50%; inactive means the rest.

The nature of this experiment: NOD2 signaling inhibitors, cell-based, luminescence, uHTS, HEK293 (AID 1566). As to conditions: HEK293 NOD2/NF-kB luciferase reporter, at 4 µM, stronger effect = higher value. Background: In a reporter assay the amount or activity of a reporter protein is the signal.
What is called inhibition is the change of the read-out against control, counted positive when it falls. On to `O=C(Nc1ccc(OC(=O)N2CCCCC2)cc1)N1CCOCC1`, for which the inhibition was 62.5% (active).

For `COc1ccc(C2=NS(=O)(=O)N(C)C(C(=O)N3CCC4(CC3)OCCO4)=C2)cc1OC`, the inhibition was 8.1%.

`C=CCn1c(O)c(/C(C)=N/NC(=S)Nc2ccccc2)c(=O)[nH]c1=O`: the inhibition is 10.8%.

For the compound `Cc1nn(Cc2ccccc2Cl)c(C)c1C(=O)NC1CCCc2ccccc21` (configuration not stated), the inhibition was 20.5%.

With `C[C@H]1O[C@@H](O[C@H]2[C@@H](O)C[C@H](O[C@H]3[C@@H](O)C[C@H](O[C@H]4CC[C@@]5(C)[C@H](CC[C@@H]6[C@@H]5CC[C@]5(C)[C@@H](C7=CC(=O)OC7)CC[C@]65O)C4)O[C@@H]3C)O[C@@H]2C)C[C@H](O)[C@@H]1O`, the inhibition is 73.9% (active).

As to `C[C@H]1O[C@@H](OC2CC[C@]3(C=O)[C@H]4CC[C@]5(C)[C@@H](C6=CC(=O)OC6)CC[C@]5(O)[C@@H]4CC[C@]3(O)C2)CC2OC(C)(C)OC21` (some centres not stated), the inhibition is 73% (active).

In the case of `CC(C)CCOP(N)(=O)Oc1ccccc1` (configuration not stated), the inhibition was -6.2%.

Take `Cc1cccc(-n2c(O)c(C=NCCN3CCNCC3)c(=O)[nH]c2=S)c1`: the inhibition is -4.3%.

As to `O=C(Cn1cc(C(=O)c2ccccc2F)c2ccccc21)NC1CC1`, the inhibition is 13.6%.

As to `CCC(=O)Nc1cc(C(=O)N2CCC3(CC2)OCCO3)ccc1S(=O)(=O)c1ccc(C)cc1`, the inhibition was 0.8%.

In the case of `CC1C(OC(=O)CCC(=O)NC(C)(C)CO)O[C@H]2OC3(C)CC[C@H]4[C@H](C)CCC1C24OO3` (some centres not stated), the inhibition is 64.5% (active).

In the case of `COc1cc(N2CCOCC2)ccc1/C=C1\C(=O)NC(=O)N(C2CCCCC2)C1=O`, the inhibition is 12%.

`O=c1[nH]c(=O)n(CCC2=CCCCC2)c(O)c1/C=N/Nc1cccc2ccccc12`: the inhibition was 33.9%.

With `CC(Cc1ccccc1)NC(=O)Cc1ccc([N+](=O)[O-])cc1` (configuration not stated), the inhibition is 4.1%.

Turning to `CCOc1ccc(-n2c(-c3cccs3)nc3ccccc3c2=O)cc1`, the inhibition is 21.3%.

As to `CCOc1ccc(N2C(=O)NC(=O)/C(=C/c3cnc(SC)nc3)C2=O)cc1`, the inhibition is 3%.

`Cc1oc(-c2cccs2)nc1CSCC(=O)N1CCC2(CC1)OCCO2`: the inhibition was 57.1% (active).

On to `Cc1ccsc1-c1nc(CSCC(=O)N2CCC3(CC2)OCCO3)c(C)o1`, for which the inhibition is 11.3%.

As for `CC(=O)OC1CC[C@]2(C#N)[C@H]3CC[C@]4(C)[C@H](C5C=CC(=O)O5)CCC4(O)C3CCC2(O)C1` (some centres not stated), the inhibition is 75% (active).

Regarding `CCNC(=O)[C@H]1O[C@@H](n2cnc3c(N)ncnc32)[C@H](O)[C@@H]1O`, the inhibition was -24.1%.

Consider `COC(=O)C(C)NC(=S)N1CC2C[C@@H](C1)Cn1c2cccc1=O` (some centres not stated), for which the inhibition was 14.9%.

`CC12CC[C@H]3[C@@H](CCC4(O)C[C@H](O)CCC34/C=N/NC(=O)c3ccccc3O)C1(O)CCC2C1=CC(=O)OC1` (some centres not stated): the inhibition was 17.2%.

On to `CCOc1ccc(-c2cc(C)[n+](CCc3ccc(OC)c(OC)c3)c(-c3ccc(OCC)cc3)c2)cc1`, for which the inhibition is 58.6% (active).

For the compound `O=C(c1cc(C(=O)NCc2ccccc2)c(=O)n(Cc2ccccc2)c1)c1cc(Br)ccc1O`, the inhibition was 2.5%.

Turning to `C[C@@H]1CC[C@H]2[C@@H](C)C(=O)O[C@@H]3O[C@@]4(C)CC[C@@H]1[C@]32OO4`, the inhibition was 9%.

Regarding `CN1CC(C(=O)c2ccc([N+](=O)[O-])cc2)C(c2ccc(Cl)cc2)C1` (configuration not stated), the inhibition is 16.2%.

With `Cc1ccc2cccc(OC(=O)N(C)c3ccccc3)c2n1`, the inhibition is 5.1%.

With `CCn1c(O)c(C=Nc2ccc(N3CCOCC3)cc2)c(=O)n(CC)c1=S`, the inhibition was 22.7%.

In the case of `Nc1cc2nc3ccccc3nc2cc1N`, the inhibition was -1.6%.

With `CNc1ccc2nc3ccccc3[n+](C)c2c1`, the inhibition was 54.7% (active).

For `O=C(CCNC(=O)N1C[C@H]2C[C@@H](C1)c1cccc(=O)n1C2)Nc1cccc(Cl)c1`, the inhibition was 13.1%.

On to `CC(Cc1ccsc1)NCc1cn[nH]c1-c1ccc(F)cc1F` (configuration not stated), for which the inhibition was 10.2%.

With `COc1ccc(-c2cc(=NCCCCCC(=O)O)c3cc(C)ccc3o2)cc1`, the inhibition is -4.2%.

Consider `O=C(Cn1nc(Cc2cccnc2)c2ccccc2c1=O)N1CCC2(CC1)OCCO2`, for which the inhibition was 20.3%.

As for `CC12CC[C@H]3[C@@H](CCC4(O)C[C@H](O)CCC34/C=N/NC(=O)c3ccc(O)cc3)C1(O)CCC2C1=CC(=O)OC1` (some centres not stated), the inhibition was 9.1%.

On to `COc1ccc(CNCCc2ccc(Cl)cc2Cl)cc1`, for which the inhibition was -27.6%.

`CC1CCCN(c2ccc(C(=O)N3CCC4(CC3)OCCO4)cc2[N+](=O)[O-])C1` (configuration not stated): the inhibition is 15.8%.

Take `CCCCn1c(O)c(C(C)=NCCN2CCOCC2)c(=O)[nH]c1=O`: the inhibition is 2.3%.

For `COc1cc2c(cc1OC)C(C(=O)N(C)C1CCCCC1)C1CCCCN1C2=O` (configuration not stated), the inhibition was 9.9%.

On to `CC(C)CNP(=S)(c1ccccc1)C(C)(C)C` (configuration not stated), for which the inhibition was 10.7%.

Consider `Clc1ccccc1NC1=NCCCS1`, for which the inhibition was -11.5%.

For the compound `C=C(C=O)C[C@@H]1C[C@H](O)C2OC3C[C@]4(C)OC5/C=C\CC6OC7C(CC=CCC6OC5CCCC4OC3CC2O1)OC1CC2OC3CC(=O)OC3C[C@@H](C)C[C@@]2(C)OC1C[C@@H]7C` (some centres not stated), the inhibition is 58.2% (active).

Regarding `C=C(CO)CC1CC(O)[C@]2(C)OC3CC4OC5C[C@]6(C)O[C@]7(C)CCC8OC9C[C@]%10(C)OC%11C(C)=CC(=O)OC%11CC%10OC9C[C@@H](C)C8OC7CC6O[C@]5(C)C/C=C\C4OC3CC2O1` (some centres not stated), the inhibition was 4.7%.

Turning to `CCCCn1c(=O)c(C(=O)Nc2ccccc2N)c(O)c2ccccc21`, the inhibition was 2.4%.

Consider `COCCN1C(=O)NC(=O)/C(=C\c2ccc(Br)cc2)C1=O`, for which the inhibition was 0.7%.

On to `C=C(CC1CC(O)[C@]2(C)OC3CC4OC5C[C@]6(C)O[C@]7(C)CCC8OC9C[C@]%10(C)OC%11C(C)=CC(=O)OC%11CC%10OC9C[C@@H](C)C8OC7CC6O[C@]5(C)C/C=C\C4OC3CC2O1)C(=O)O` (some centres not stated), for which the inhibition is 12.8%.

In the case of `C[n+]1c2ccccc2nc2ccc(NCCO)cc21`, the inhibition is 41.7%.

These data come from PubChem BioAssay AID1566 (Sanford-Burnham Center for Chemical Genomics, 2009).
